{"source": "the supplement of paper PMC10338343", "note": "± gives the standard deviation."}
{"tested_on": "MILI (PIWIL2) piRISC loaded with L1MC piRNA (26 nt)", "experiment": "pre-steady-state target cleavage rate (min^-1); guide: L1MC piRNA 5'p-UAACUAAAUACUAUGCAAGCUGUAGG; higher = faster piRNA-guided slicing of the target", "conditions": "auxiliary factor: 500 nM mouse GTSF1", "in_short": "(§1)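 Cleave-'n-Seq used a transcribed, DNA-blocked target RNA library at 0.1 nM and active affinity-purified piRISC with one synthetic guide at 1 nM, with or without 500 nM GTSF1 partner protein, in HEPES–potassium acetate buffer at 33 °C for 0–8 or 0–960 min. Uncleaved targets were sequenced and normalised to depth and to weakly complementary targets, and three trials were pooled with k3 capped at 0.0001 min^-1. The pre-steady-state cleavage rate was estimated by a burst-and-steady-state fit.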"}
{"sequence": "UCCUGGAUCAGCUUGCAUAGAAUAUAGUUA", "pre-steady-state target cleavage rate": "0.042 ± 0.012"}
{"sequence": "UCCUGGAUCAGCUUGCAUAGUAAUUUCAAA", "pre-steady-state target cleavage rate": "0.042 ± 0.016"}
{"sequence": "UCCUGGAACAGGAAGCAUAGUAUUUACAAA", "pre-steady-state target cleavage rate": "0.061 ± 0.02"}
{"sequence": "UCCUGGAACUCCUUGCAUAGUAUUUUCAAA", "pre-steady-state target cleavage rate": "0.0315 ± 0.0074"}
{"sequence": "UCCUCCUACAGCUUGCAUAGAUAUUAGUUA", "pre-steady-state target cleavage rate": "0.0125 ± 0.0045"}
{"sequence": "UCCUGCUACAGCUUGCAUACUAUUUACAAA", "pre-steady-state target cleavage rate": "0.0741 ± 0.024"}
{"sequence": "UCCUGGAUCAGCUUGCUAUGUAUUUACAAA", "pre-steady-state target cleavage rate": "0.00475 ± 0.0036"}
{"sequence": "UCCUCCUACAGCUUGCAUAGUAUUAACAAA", "pre-steady-state target cleavage rate": "0.11 ± 0.023"}
{"sequence": "UCCUGGAUCAGCUUGCAUAGUAUUAGUUA", "pre-steady-state target cleavage rate": "0.141 ± 0.018"}
{"sequence": "UCCUGGAUGUCGAUGCAUAGUAUUUAGAUA", "pre-steady-state target cleavage rate": "0.0384 ± 0.011"}
{"sequence": "UCCUGCUACAGCUAGCAUAGUAUUUACAAA", "pre-steady-state target cleavage rate": "0.0708 ± 0.018"}
{"sequence": "UCCUGGAUGAGCUUGGAUAGUAUUUAGAUA", "pre-steady-state target cleavage rate": "0.0187 ± 0.0061"}
{"sequence": "UCCUGGAUGUGCUUGCAUGUAUUUAGUUA", "pre-steady-state target cleavage rate": "0.00502 ± 0.0043"}
{"sequence": "UCCUGGAACAGCUUGCAUAGUAAUUUCAAA", "pre-steady-state target cleavage rate": "0.0786 ± 0.026"}
{"sequence": "UCCUGGAACAGCUUGCUAAGUAUUUAGUAA", "pre-steady-state target cleavage rate": "0.0296 ± 0.01"}
{"sequence": "UCCUGGAUGAGCUUGGAUACUAUUUAGUUA", "pre-steady-state target cleavage rate": "0.00767 ± 0.0035"}
{"sequence": "UCCUGGAUGUCCUUGCAAAGUAUUUAGAUA", "pre-steady-state target cleavage rate": "0.0324 ± 0.012"}
{"sequence": "UCCUGGAACAGCAAGCAUAGUAUUUUCAAA", "pre-steady-state target cleavage rate": "0.0642 ± 0.018"}
{"sequence": "UCCUGGAUGUCGUUGCAAAGUAUUUUGUUA", "pre-steady-state target cleavage rate": "0.0092 ± 0.0056"}
{"sequence": "UCCUGGAUGAGCUUGGAUUGUAUUUAGUUA", "pre-steady-state target cleavage rate": "0.0185 ± 0.0063"}
{"sequence": "UCCUGGUACAGCUUCGAUAGUAUUUAGAAA", "pre-steady-state target cleavage rate": "0.0453 ± 0.014"}
{"sequence": "UCCUGGAUGACCUUGCAUAGUAUUUACUUA", "pre-steady-state target cleavage rate": "0.0753 ± 0.027"}
{"sequence": "UCCUGGUACAGCUUGCAUAGUAUUGUAGUUA", "pre-steady-state target cleavage rate": "0.233 ± 0.055"}
{"sequence": "UCCUGGAUGUCCAUGCUUAGUAUUUAGUUA", "pre-steady-state target cleavage rate": "0.0223 ± 0.0087"}
{"sequence": "UCCUGGAUGUCCUUCCAUAGUAUUUAGUAA", "pre-steady-state target cleavage rate": "0.0112 ± 0.0045"}
{"sequence": "UCCUGGAUGUCGAUCAUAGUAUUUAGUUA", "pre-steady-state target cleavage rate": "0.017 ± 0.006"}
{"sequence": "UCCUGGUACAGCUUGCAUCAGUAUUUAGUUA", "pre-steady-state target cleavage rate": "0.0101 ± 0.0042"}
{"sequence": "UCCUGGAUCACCUUGCAUAGUAUUUACAAA", "pre-steady-state target cleavage rate": "0.131 ± 0.031"}
{"sequence": "UCCUGGAUGUCCUAGCAAAGUAUUUAGUUA", "pre-steady-state target cleavage rate": "0.00585 ± 0.0032"}
{"sequence": "UCCUGCUACAGCUUCCAUAGUUUUUAGUUA", "pre-steady-state target cleavage rate": "0.0226 ± 0.01"}
{"sequence": "UCCUGGAUCAGCUUGCAUAGUAUUUUGUAA", "pre-steady-state target cleavage rate": "0.0574 ± 0.016"}
{"sequence": "UCCUCCUACAGCUUGCAUUGUAUUUACAAA", "pre-steady-state target cleavage rate": "0.0269 ± 0.0098"}
{"sequence": "UCCUGGAUGUCCUUGCAUAGUUAAUAGUUA", "pre-steady-state target cleavage rate": "0.00959 ± 0.0043"}
{"sequence": "UCCUCGUACAGCUUGCAUAGUAUUUACUUA", "pre-steady-state target cleavage rate": "0.0971 ± 0.015"}
{"sequence": "UCCUGGAUGUCGUUGCAUAGUAUUUAGGUUA", "pre-steady-state target cleavage rate": "0.152 ± 0.033"}
{"sequence": "UCCUGGAACAGCUUGCAUAUAUUUAGUUA", "pre-steady-state target cleavage rate": "0.0331 ± 0.0059"}
{"tested_on": "MILI (PIWIL2) piRISC loaded with L1MC piRNA (26 nt)", "experiment": "pre-steady-state target cleavage rate (min^-1); guide: L1MC piRNA 5'p-UAACUAAAUACUAUGCAAGCUGUAGG; MIWI and MILI are mouse PIWI proteins and EfPiwi is from a freshwater sponge; tags in brackets are library labels; higher = faster piRNA-guided slicing of the target", "conditions": "auxiliary factor: none (no GTSF1)", "in_short": "as §1"}
{"sequence": "UCCUGGAUGUCGAACGUAUGUAUUUACAAA", "pre-steady-state target cleavage rate": "< 0.0001"}
{"sequence": "UCCUGGAUGUCGAACGUUAGUAUAUUGUUA", "pre-steady-state target cleavage rate": "< 0.0001"}
{"sequence": "UCCUGGAUGUCGAACCAUUAGUAUUUAGUUA", "pre-steady-state target cleavage rate": "< 0.0001"}
